Assay in all cases: NCI-60 one-dose screen, 48 h (100 = growth as untreated, 0 = no growth, -100 = all killed)
One experiment concerns HCT-15 colon. The following applies: 10 µM unless noted.
The next experiment relates to HT29 colon. Conditions: 10 µM unless noted.
The next experiment has as its system SNB-75 CNS. Conditions: 10 µM unless noted.
The next experiment deals with SNB-19 CNS. The following applies: 10 µM unless noted.
In the next experiment the test system is U251 CNS. Conditions: 10 µM unless noted.
The next experiment relates to PC-3 prostate. Conditions: 10 µM unless noted.
In the next experiment the test system is SK-MEL-5 melanoma. Conditions: 10 µM unless noted.
Another experiment relates to UACC-62 melanoma. The following applies: 10 µM unless noted.
The subject of a further experiment is LOX IMVI melanoma. The following applies: 10 µM.
Another experiment concerns SK-MEL-28 melanoma. Conditions: 10 µM unless noted.
The next experiment has as its system SK-MEL-2 melanoma. Conditions: 10 µM unless noted.
Another experiment deals with EKVX NSCLC. The following applies: 10 µM unless noted.
Another experiment deals with SN12C renal. Conditions: 10 µM unless noted.
The test system of another experiment is UO-31 renal. Conditions: 10 µM unless noted.
In a further experiment the test system is TK-10 renal. The following applies: 10 µM unless noted.
Another experiment deals with ACHN renal. Conditions: 10 µM unless noted.
For a further experiment, the system named is CAKI-1 renal. Conditions: 10 µM unless noted.
The subject of a further experiment is A498 renal. The following applies: 10 µM unless noted.
The next experiment deals with CCRF-CEM leukemia. Conditions: 10 µM unless noted.
In another experiment the test system is MOLT-4 leukemia. Conditions: 10 µM unless noted.

Compounds without any hit were thinned out: in the full panel of roughly 83,000, 20% have a hit.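 Treatment: one concentration, 48 hours, 96-well format. Scoring: percent growth, with anything below 10 considered active.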 A number with no mark means an inactive call. The source made the active and inactive calls.

As to `CC1(C)CC[C@]2(C(=O)O)CC[C@]3(C)C(=CCC4[C@@]5(C)C[C@@H](O)[C@@H]6OC(c7cccc(Br)c7)OC[C@@]6(C)C5CC[C@]43C)C2C1` (some centres undefined), the growth with HCT-15 colon was 20.7%; with HT29 colon it was 21.5%; in the experiment with SNB-75 CNS it was 85.1%; in the experiment with SNB-19 CNS, 47.1%; in the experiment with U251 CNS, 22.9%; in the experiment on PC-3 prostate, 25.3%. In addition, the growth is 41.3% in the experiment with SK-MEL-5 melanoma; 55.5% with UACC-62 melanoma; 16.5% in the experiment with LOX IMVI melanoma; 74.2% in the experiment with SK-MEL-28 melanoma; 65.8% in the experiment on SK-MEL-2 melanoma; 27.8% with EKVX NSCLC. The growth was 46.3% in the experiment on SN12C renal; 30.3% in the experiment on UO-31 renal; 35.4% in the experiment with TK-10 renal; 19.4% with ACHN renal; 39.4% in the experiment with CAKI-1 renal; 69.5% in the experiment with A498 renal. The growth in the experiment with CCRF-CEM leukemia was 27.5%; with MOLT-4 leukemia, 13.2%.
With `COc1ccc(/C=C/c2nc3ccccc3nc2Nc2cccc(C)c2)cc1`, the growth with HCT-15 colon was 104%; with HT29 colon, 101%; in the experiment with SNB-75 CNS, 99%; with SNB-19 CNS it was 98.5%; in the experiment with U251 CNS, 96.1%; in the experiment on PC-3 prostate it was 96.5%. The growth with SK-MEL-5 melanoma is 95.7%; in the experiment on UACC-62 melanoma it was 83.4%; with LOX IMVI melanoma, 108%; with SK-MEL-28 melanoma, 108%; with SK-MEL-2 melanoma it was 102%; with EKVX NSCLC, 89%. Further, the growth was 92.7% in the experiment on SN12C renal; 78.4% in the experiment on UO-31 renal; 173% in the experiment with TK-10 renal; 98.3% in the experiment on ACHN renal; 72.9% with CAKI-1 renal; 118% in the experiment with A498 renal. The growth in the experiment on CCRF-CEM leukemia was 98.7%; in the experiment on MOLT-4 leukemia, 82.7%.
Consider `O=c1cc(-c2ccccc2)oc2cc(OCCCC[P+](c3ccccc3)(c3ccccc3)c3ccccc3)cc(O)c12`, for which the growth is -94.2% (active) in the experiment with HCT-15 colon; -65% (active) in the experiment with HT29 colon; -80.7% (active) in the experiment with SNB-75 CNS; -44.5% (active) in the experiment on SNB-19 CNS; -57.4% (active) in the experiment on U251 CNS; -87.3% (active) in the experiment on PC-3 prostate. Besides, the growth in the experiment on SK-MEL-5 melanoma is -98.4% (active); in the experiment on UACC-62 melanoma, -59.5% (active); in the experiment with LOX IMVI melanoma, -90.1% (active); with SK-MEL-28 melanoma it was -98.4% (active); in the experiment with SK-MEL-2 melanoma, -94.1% (active); in the experiment with EKVX NSCLC, -97.6% (active). For the same compound, the growth in the experiment on SN12C renal was -49.5% (active); in the experiment on UO-31 renal it was -97.1% (active); in the experiment with TK-10 renal, -81.8% (active); in the experiment with ACHN renal it was -100% (active); with CAKI-1 renal it was -97.1% (active); in the experiment on A498 renal, -83.3% (active). In addition, the growth is -75.9% (active) in the experiment with CCRF-CEM leukemia and -41.7% (active) with MOLT-4 leukemia.
Take `C#CCOc1cc(N(CC)CC)ccc1C(C(=O)NC(C)(C)C)N(C(=O)C1CCc2cc(F)ccc2O1)c1ccccc1F` (centres undefined): the growth in the experiment with HCT-15 colon was 29.8%; in the experiment on HT29 colon, 45.3%; with SNB-75 CNS, 39.7%; in the experiment with SNB-19 CNS, 35.1%; with U251 CNS, 17.5%; in the experiment with PC-3 prostate, 13.5%. In addition, the growth with SK-MEL-5 melanoma was 17.3%; in the experiment on UACC-62 melanoma it was 30.9%; in the experiment on LOX IMVI melanoma it was -61.6% (active); in the experiment on SK-MEL-28 melanoma it was 63.9%; in the experiment on SK-MEL-2 melanoma it was -39.4% (active); in the experiment with EKVX NSCLC, 44.5%. For the same compound, the growth is 43.7% with SN12C renal; 23.3% in the experiment with UO-31 renal; 45% with TK-10 renal; 18.7% in the experiment on ACHN renal; 22.4% in the experiment on CAKI-1 renal; 33.3% in the experiment on A498 renal. Further, the results for the growth in the experiment on CCRF-CEM leukemia and in the experiment with MOLT-4 leukemia were 31.8% and 5.25% (active), respectively.
Take `COc1ccc(NC(=O)[C@H](C)N)cc1C(=O)Nc1cccc(C2CC(=O)c3c(cc(OC)c(OC)c3OC)O2)c1` (some centres undefined): the growth in the experiment with HCT-15 colon is 83.9%; in the experiment on HT29 colon, 109%; in the experiment with SNB-75 CNS, 88.6%; with SNB-19 CNS it was 91.5%; with U251 CNS, 93.1%; in the experiment with PC-3 prostate, 72.4%. Also, the growth with SK-MEL-5 melanoma is 76.9%; in the experiment on UACC-62 melanoma, 84.4%; in the experiment with LOX IMVI melanoma, 89.2%; in the experiment on SK-MEL-28 melanoma it was 101%; in the experiment on SK-MEL-2 melanoma, 101%; in the experiment on EKVX NSCLC, 97.2%. Also, the growth is 93.8% in the experiment on SN12C renal; 73% in the experiment with UO-31 renal; 102% with TK-10 renal; 87.1% in the experiment on ACHN renal; 82% with CAKI-1 renal; 97% in the experiment with A498 renal. The growth with MOLT-4 leukemia was 59.8%.
Take `COc1cc2oc(-c3cccc(C(=O)Nc4ccc(Cl)cc4)c3)cc(=O)c2c(OCCNC(=O)[C@H](CO)NC(=O)OC(C)(C)C)c1OC`: the growth in the experiment on HCT-15 colon is 16.5%; in the experiment on HT29 colon, -26.9% (active); with SNB-75 CNS, 74.5%; in the experiment on SNB-19 CNS, 29.7%; with U251 CNS, 24%; in the experiment with PC-3 prostate, 12.9%. Further, the growth in the experiment on SK-MEL-5 melanoma is -75.2% (active); in the experiment with UACC-62 melanoma, 7.14% (active); in the experiment on LOX IMVI melanoma, -67.5% (active); in the experiment with SK-MEL-28 melanoma, -23.8% (active); in the experiment with SK-MEL-2 melanoma, -1.01% (active); in the experiment with EKVX NSCLC, 24.1%. The growth was 16.4% in the experiment on SN12C renal; 23.6% with UO-31 renal; 42.6% in the experiment with TK-10 renal; 13.5% with ACHN renal; 19.1% with CAKI-1 renal; 71.9% in the experiment on A498 renal. In addition, the figures for the growth with CCRF-CEM leukemia and with MOLT-4 leukemia were 8.05% (active) and 5.42% (active), respectively.
For `Cn1cc(-c2nc(N)nnc2-c2c[nH]c3ccc(F)cc23)c2cc(Br)cnc21`, the growth with HCT-15 colon was 3.56% (active); with HT29 colon, -50.6% (active); in the experiment with SNB-75 CNS, -15.8% (active); with SNB-19 CNS, 22.9%; in the experiment with U251 CNS it was 1.09% (active); in the experiment with PC-3 prostate, 8.22% (active). Also, the growth in the experiment on SK-MEL-5 melanoma is -81.5% (active); with UACC-62 melanoma, 13.3%; in the experiment on LOX IMVI melanoma, 13.9%; in the experiment with SK-MEL-28 melanoma, 24%; with SK-MEL-2 melanoma, -27.7% (active); in the experiment with EKVX NSCLC it was 26.2%. Besides, the growth in the experiment with SN12C renal is 10.4%; in the experiment with UO-31 renal, 6.23% (active); with TK-10 renal, 26.2%; in the experiment on ACHN renal, 12.2%; in the experiment on CAKI-1 renal, -10.9% (active); with A498 renal it was -31.2% (active). Further, the growth is 5.12% (active) with CCRF-CEM leukemia and -0.149% (active) in the experiment with MOLT-4 leukemia.
Consider `C#CCOc1ccc(/C=N/Nc2nc(-c3ccc(F)cc3)cs2)cc1OC`, for which the growth with HCT-15 colon was 41.2%; in the experiment on HT29 colon, 78.8%; in the experiment with SNB-75 CNS, 81.8%; in the experiment on SNB-19 CNS, 77.5%; in the experiment on U251 CNS it was 89.4%; in the experiment on PC-3 prostate, 24.2%. Besides, the growth in the experiment with SK-MEL-5 melanoma is 3.86% (active); with UACC-62 melanoma, 46.7%; in the experiment on LOX IMVI melanoma, 62.4%; in the experiment with SK-MEL-28 melanoma it was 76.5%; with SK-MEL-2 melanoma it was 60.8%; in the experiment with EKVX NSCLC it was 62.5%. For the same compound, the growth in the experiment on SN12C renal is 68.9%; with UO-31 renal, 48.4%; in the experiment with TK-10 renal, 156%; in the experiment on ACHN renal it was 64.5%; in the experiment with CAKI-1 renal, 56.2%; in the experiment with A498 renal, 80.7%. Further, the growth in the experiment with CCRF-CEM leukemia was 26.3%; in the experiment with MOLT-4 leukemia, 12.1%.

These data come from PubChem BioAssay (NCI).
